Bioassay records as filed in PubChem BioAssay.
Peg3 promoter – reduces Peg3 promoter-driven luciferase expression in HeLa; inhibition, % at 20 µM; 1.7% of 360,000 active; HeLa PEG-Prom luciferase reporter, luminescence, overnight;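 active means inhibition of at least 50% at 20 µM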
TROY signal inh – blocks TROY-dependent signaling in reporter cells; Q293 LMP1-TROYcd NF-kB luciferase reporter, 4 h; inhibition, % at 10 µM; 0.98% of 360,000 active;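 active means compounds whose plate-normalised and pattern-corrected inhibition of the luciferase reporter signal at the single screening dose is 50% or more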
CF NFkB inh – inhibitors of cystic fibrosis induced NF-kB | KKLEB NF-kB-GFP reporter, PAF-induced, GFP fluorescence overnight | AID 588850 | inhibition, % at 5 µM | 0.86% of 360,000 active;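 active means at least 50% inhibition at 5 µM, scaled per plate between neutral and stimulator controls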;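 further: PAF is a Pseudomonas aeruginosa culture filtrate used as stimulus; plate controls were PAF-stimulated DMSO wells for no effect and unstimulated DMSO wells for full effect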
HIF-2a block – HIF-2a inhibition | 786-0 RCC cells HIF-2a reporter, luciferase luminescence, overnight | inhibition, % at 18.8 µM | 0.72% of 360,000 active | AID 624352;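 active means inhibition of the luminescence signal of 40% or more relative to plate controls, in a single-dose primary screen at 18.75 µM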
KKLEB tox – reduces viability of KKLEB cystic fibrosis airway cells. KKLEB CF airway cells viability, ATPlite luminescence, overnight; active compounds read low; cells stimulated with P. aeruginosa culture filtrate. activity change (cytotoxicity), % at 5 µM. 0.36% of 360,000 active;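 active means corrected activity change at or below -50% at 5 µM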
TWEAK-Fn14 inh – inhibitors of TWEAK-Fn14 interaction signaling; TWEAK-stimulated Fn14 reporter cells, luciferase luminescence, 8 h; inhibition, % at 10 µM; 2% of 360,000 active; in the data active means inhibition above about 50%
Active calls of the source: *. Sampled rows, rich in hits. Any-hit rate of the full collection: about 4%.

SMILES	Peg3 promoter	TROY signal inh	CF NFkB inh	HIF-2a block	KKLEB tox	TWEAK-Fn14 inh
Cc1cccc(NC(=O)C2CCN(C(=O)N3CCOc4ccccc43)CC2)c1C	-10.4	-1.7	12.9	-10.3	0.5	8.1
Cc1ccc2nc(-c3ccc(-c4cccc(Cl)c4)cc3)c(NCc3ccccc3)n2c1	-108.4	-37.6	-18.1	-176.0	-15.1	-32.9
COc1cccc(CNc2nc(NCc3ccccc3)nc3ccsc23)c1	64.0*	47.1	20.1	5.8	-8.6	23.1
S=C(Nc1cccc(Cl)c1)Nc1cccc2cnccc12	-22.0	33.9	1.9	-39.2	-1.6	76.2*
O=C(/C=C\Nc1cccc(F)c1)c1cccs1	-225.6	-55.9	0.1	-228.6	-9.2	9.8
CCOC(=O)CCc1c(C)nc(SCCCn2c(=O)[nH]c3ccccc32)c(C#N)c1C	11.9	14.4	13.2	21.2	2.7	0.4
COc1ccc(C)cc1NC(=O)c1cccc(-c2ccc(OC(C)=O)cc2)c1	-13.2	-48.5	-25.3	-7.1	2.2	-10.3
COC(=O)C1CCN(C(=O)c2oc3c(Cl)cc(C)cc3c2C)CC1	-381.4	-39.4	7.5	-176.0	-9.3	-14.1
CC(C)n1c(SC2CCOC2=O)nc2ccccc21 (configuration not stated)	6.1	-3.6	-9.4	17.5	5.3	4.9
COc1ccc(-n2nc(C(=O)c3cccs3)cc(-c3nc4ccccc4[nH]3)c2=N)cc1	87.4*	-17.9	-59.1	16.2	-13.1	-46.3
O=S(=O)(c1ccc(Cl)cc1)c1cnc2ccccc2n1	44.4	12.6	47.8	14.2	-29.5	58.6*
COc1ccccc1-c1sc2cc3c(cc2c1-c1ccc(OCCN2CCCCC2)cc1)OCO3	100.1*	-0.8	24.7	21.6	-28.2	-31.9
C#CC[N+](C)(C)CCCCCCCCCCCC	87.3*	29.0	46.4	38.7	-43.1	19.4
O=[N+]([O-])c1cc(S(=O)(=O)N2CCCCC2)ccc1NCCN1CCOCC1	8.1	3.7	-2.9	16.6	19.9	-4.4
O=C(Nc1ccc2c(c1)OCCO2)c1cnc2ccccn2c1=O	-46.9	-19.7	-2.9	-95.1	-0.1	69.6*
Cc1ccc(N/C(N)=N/c2nc(C)cc(N3CCCCC3)n2)c(C)c1	90.8*	61.4*	20.0	-32.1	-21.6	5.4
CC1CCCCC1NC(=O)CSc1nc2ccccc2[nH]1 (configuration not stated)	-5.9	-24.3	-15.9	12.9	-0.5	44.6
Cc1ccsc1/C=N/Nc1ccc(C(=O)O)cc1	36.7	48.8	-8.2	56.8*	12.4	99.2*
CC12CCCC[C@@H]1CCC1C2CCC2(C)C1CC[C@@]2(O)CNCCO (some centres not stated)	109.6*	8.7	19.3	10.4	-9.0	-9.3
COc1ccc(C(=O)N2CCC(C(=O)Nc3ccc4c(c3)OCCO4)CC2)cc1	-59.7	48.0	-3.8	7.8	2.5	79.3*
CCOC(=O)N1CCN(S(=O)(=O)c2ccc(C(=O)NNc3nc4cc(C)cc(C)c4s3)cc2)CC1	46.3	9.6	-4.8	13.3	10.9	-19.2
CCN(CCC(=O)Nc1ccc(Br)c(C)c1)Cc1ccccc1	8.2	-5.7	-12.3	7.2	-14.6	-21.9
CN(C)c1cccc(C(=O)N/N=C/c2ccccc2F)c1	19.5	55.5*	-15.5	-10.4	-5.1	88.5*
CC(C)N1C(=O)S/C(=C/c2ccc(Sc3nc4ccccc4[nH]3)o2)C1=O	24.7	58.8*	16.4	-31.5	-12.4	89.3*
CCOc1ccc(N(CC(=O)NC2CC3CCC2C3)S(=O)(=O)c2ccccc2)cc1 (configuration not stated)	21.1	-2.8	16.2	5.6	-9.1	56.2*
CCN1CCN(c2nc(-c3ccccn3)nc3ccccc23)CC1	20.9	1.7	-8.3	0.8	15.5	-0.7
Cc1ccc2sc(N(CCCN(C)C)C(=O)c3nc4ccccc4s3)nc2c1C	33.2	-4.6	-4.7	-18.3	3.4	-7.7
CCCn1c(=N)n(CC(=O)OCC)c2ccccc21	-2.7	11.1	4.8	-1.1	-11.6	-4.8
